Test results reported in PubChem BioAssay AID1159580 (chemical genetic matrix, 2015).
“And” between values parts separate entries of the source, which are not always exact repeats. Equal values may be shown once. Out of some 5,500 compounds screened, about 2,000 (36%) were called active. About 18% were inconclusive and are not listed. Rule as the data show it: active = normalized growth mostly below about 0.91 (no sharp cut-off); inconclusive = no clear call, values can overlap the other calls; inactive = mostly above about 0.92. Some of the results follow.

Test: chemical genetic growth profiling, strain panel (AID 1159580);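 also: tested at 20 µM; growth read once vehicle control cultures reached saturation at 30 °C; 1 = growth at the plate median or of vehicle wells; lower values mean less growth of the strain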
Settings: S. cerevisiae deletion strains, growth OD

Measured: normalized growth

COc1ccc(OC)c(C(O)C(C)N)c1 (stereo not given)
inactive: locus YAL013W, strain DEP1, stronger effect = lower value 1.02 and 1.01 | locus YAL021C, strain ccr4, stronger effect = lower value 1 | locus YAL026C, strain drs2, stronger effect = lower value 0.993 | locus YAL030W, strain snc1, stronger effect = lower value 0.998 | locus YAL040C, strain CLN3, stronger effect = lower value 0.977 | locus YBL061C, strain skt5, stronger effect = lower value 0.996 | locus YBR009C, strain hhf1, stronger effect = lower value 1.01 | locus YBR021W, strain FUR4, stronger effect = lower value 1.01 | locus YBR023C, strain chs3, stronger effect = lower value 0.998 | locus YBR171W, strain sec66, stronger effect = lower value 0.991 | locus YBR229C, strain ROT2, stronger effect = lower value 1.02 | locus YBR231C, strain swc5, stronger effect = lower value 0.977 | locus YBR279W, strain paf1, stronger effect = lower value 1 | locus YCL011C, strain gbp2, stronger effect = lower value 1.01 | locus YCL016C, strain dcc1, stronger effect = lower value 1.01 | locus YCL029C, strain bik1, stronger effect = lower value 0.99 | locus YCL061C, strain MRC1 (second series), stronger effect = lower value 1.02 | locus YCL061C, strain MRC1, stronger effect = lower value 0.99 | locus YCL069W, strain vba3, stronger effect = lower value 1 | locus YCR088W, strain abp1, stronger effect = lower value 0.998 | locus YDL005C, strain med2, stronger effect = lower value 0.994 | locus YDL035C, strain GPR1, stronger effect = lower value 1.01 | locus YDL040C, strain nat1, stronger effect = lower value 0.996 | locus YDL074C, strain BRE1, stronger effect = lower value 1.05 | locus YDL101C, strain DUN1, stronger effect = lower value 1.03 | locus YDL134C, strain PPH21, stronger effect = lower value 1.03 | locus YDL185W, strain tfp1, stronger effect = lower value 0.988 | locus YDL192W, strain arf1, stronger effect = lower value 0.99 | locus YDR001C, strain nth1, stronger effect = lower value 0.99 | locus YDR069C, strain doa4, stronger effect = lower value 0.999 | locus YDR101C, strain arx1, stronger effect = lower value 0.981 | locus YDR137W, strain rgp1, stronger effect = lower value 1.03 | locus YDR150W, strain NUM1, stronger effect = lower value 1.02 | locus YDR159W, strain sac3, stronger effect = lower value 1.01 | locus YDR162C, strain NBP2, stronger effect = lower value 1.05 | locus YDR195W, strain ref2 0.948 | locus YDR297W, strain sur2, stronger effect = lower value 0.998 | locus YDR318W, strain mcm21, stronger effect = lower value 0.977 | locus YDR334W, strain swr1, stronger effect = lower value 0.993 | locus YDR335W, strain msn5, stronger effect = lower value 0.997 | locus YDR363W, strain ESC2, stronger effect = lower value 1.03 | locus YDR388W, stronger effect = lower value 0.977 | locus YDR392W, strain spt3, stronger effect = lower value 1.01 | locus YDR502C, strain sam2, stronger effect = lower value 1 | locus YEL003W, strain gim4, stronger effect = lower value 1 | locus YEL037C, strain rad23, stronger effect = lower value 0.991 | locus YEL061C, strain CIN8 (second series), stronger effect = lower value 0.983 | locus YEL061C, strain CIN8, stronger effect = lower value 1.01 | locus YER002W, strain NOP16, stronger effect = lower value 0.993 | locus YER015W, strain faa2, stronger effect = lower value 0.99 | locus YER016W, strain bim1, stronger effect = lower value 0.998 | locus YER110C, stronger effect = lower value 0.981 | locus YER111C, strain swi4, stronger effect = lower value 1 | locus YER155C, strain BEM2 (second series), stronger effect = lower value 0.988 | locus YER155C, strain BEM2, stronger effect = lower value 1.01 | locus YER167W, strain BCK2, stronger effect = lower value 1.01 | locus YFR010W, strain ubp6, stronger effect = lower value 0.99 | locus YGL078C, strain dbp3, stronger effect = lower value 0.997 | locus YGL086W, strain mad1, stronger effect = lower value 0.983 | locus YGL167C, strain pmr1, stronger effect = lower value 0.998 | locus YGL173C, strain kem1, stronger effect = lower value 0.991 | locus YGL227W, strain vid30, stronger effect = lower value 0.991 | locus YGL240W, strain doc1, stronger effect = lower value 0.981 | locus YGL248W, strain PDE1, stronger effect = lower value 1.03 | locus YGL253W, strain hxk2, stronger effect = lower value 0.998 | locus YGR078C, strain PAC10, stronger effect = lower value 1.04 | locus YGR135W, strain pre9, stronger effect = lower value 1.03 | locus YGR229C, strain SMI1, stronger effect = lower value 1.03 | locus YGR252W, strain gcn5, stronger effect = lower value 0.947 | locus YHR013C, strain ard1, stronger effect = lower value 0.99 | locus YHR027C, strain rpn1, stronger effect = lower value 1 | locus YHR030C, strain SLT2, stronger effect = lower value 1 and 1.03 | locus YHR079C, strain IRE1 (second series), stronger effect = lower value 0.988 | locus YHR079C, strain IRE1, stronger effect = lower value 1.05 | locus YHR094C, strain hxt1, stronger effect = lower value 0.99 | locus YHR129C, strain ARP1, stronger effect = lower value 1.01 | locus YHR142W, strain chs7, stronger effect = lower value 1.01 | locus YHR200W, strain rpn10, stronger effect = lower value 0.993 | locus YIL066C, strain RNR3, stronger effect = lower value 1.01 | locus YIL073C, strain SPO22, stronger effect = lower value 1 | locus YIL125W, strain kgd1, stronger effect = lower value 0.995 | locus YIR030C, strain dcg1, stronger effect = lower value 0.988 | locus YJL092W, strain hpr5, stronger effect = lower value 0.997 | locus YJL095W, strain BCK1 (second series), stronger effect = lower value 0.997 | locus YJL095W, strain BCK1, stronger effect = lower value 1.04 and 1.03 | locus YJL115W, strain asf1, stronger effect = lower value 0.99 | locus YJL129C, strain trk1, stronger effect = lower value 0.997 | locus YJL134W, strain LCB3, stronger effect = lower value 1.01 | locus YJL154C, strain vps35, stronger effect = lower value 0.998 | locus YJL164C, strain tpk1, stronger effect = lower value 1.01 | locus YJL166W, strain qcr8, stronger effect = lower value 0.974 | locus YJL168C, strain set2, stronger effect = lower value 0.989 | locus YJL187C, strain SWE1 (second series), stronger effect = lower value 1.02 | locus YJL187C, strain SWE1, stronger effect = lower value 1 | locus YJR043C, strain POL32, stronger effect = lower value 0.977
